Results as given in PubChem BioAssay AID1619 (SRMLSC, 2009).
Out of some 220,000 compounds screened, about 830 (0.38%) were called active.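 How the source made its calls: active means compound inhibiting the enzyme by more than half at any dose during confirmatory dose-response retesting; inconclusive means strong single-dose inhibitors picked by rank but not retested; inactive means the rest.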 A selection follows. Entries with a potency or affinity are not part of this list.

Molecular target: Leucine aminopeptidase (Plasmodium falciparum (isolate 3D7)) (UniProt Q8IL11)
Experiment: P. falciparum M17LAP inhibitors, primary screen, biochemical, fluorogenic H-Leu-NHMec substrate, 1536-well (AID 1619);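 further: plate controls were full reaction with DMSO carrier for no effect and no enzyme background for full effect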
Details: recombinant M17LAP, H-Leu-NHMec fluorogenic kinetic assay; at 30 µM; active compounds read high

Sequence of Leucine aminopeptidase (Plasmodium falciparum (isolate 3D7)) (Q8IL11 whole entry, looked up): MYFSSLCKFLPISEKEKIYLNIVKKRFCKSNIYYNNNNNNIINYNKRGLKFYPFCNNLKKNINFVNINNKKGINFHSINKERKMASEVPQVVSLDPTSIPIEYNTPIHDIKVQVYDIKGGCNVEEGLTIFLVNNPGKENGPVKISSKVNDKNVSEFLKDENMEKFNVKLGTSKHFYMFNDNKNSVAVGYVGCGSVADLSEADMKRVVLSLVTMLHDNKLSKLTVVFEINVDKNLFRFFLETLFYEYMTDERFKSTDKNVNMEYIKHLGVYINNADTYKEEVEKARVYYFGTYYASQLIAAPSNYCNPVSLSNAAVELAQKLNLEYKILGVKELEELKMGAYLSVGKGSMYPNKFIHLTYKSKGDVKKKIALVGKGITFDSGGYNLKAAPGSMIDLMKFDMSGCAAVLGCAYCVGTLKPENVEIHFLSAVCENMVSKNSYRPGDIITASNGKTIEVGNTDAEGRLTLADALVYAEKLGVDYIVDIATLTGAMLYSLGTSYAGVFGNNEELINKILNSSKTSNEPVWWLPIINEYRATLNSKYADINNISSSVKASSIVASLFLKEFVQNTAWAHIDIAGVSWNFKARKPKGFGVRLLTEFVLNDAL

inhibition, inactive:
Cc1ccccc1N1CCN(C(=O)CN2C(=O)c3ccccc3C2=O)CC1 -9.93%
O=C(Nc1ccc2nsnc2c1)c1cccs1 6.9%
Cc1ccc(S(=O)(=O)Oc2ccccc2/C=N/Nc2ccc(C(=O)O)cc2)cc1 28%
CC(=O)CC(C)(C)Nc1nc2ccc([N+](=O)[O-])cc2o1 13.3%
COC(=O)c1ccc(C)c(NS(=O)(=O)c2ccc(C)c([N+](=O)[O-])c2)c1 1.7%
O=C1C2CCCN2C(c2ccc(F)cc2)N1c1nccs1 (centres undefined) 0.99%
Cc1cc(C)cc(Oc2ccc(NC(=O)C3CC=CCC3C(=O)O)cc2)c1 (centres undefined) 5.05%
Cc1cccc(Oc2ccc(NC(=O)C3CC=CCC3C(=O)O)cc2)c1 (centres undefined) 2.18%
Cc1cccc(-n2c(CNC(=O)c3ccc(S(=O)(=O)N(C)C)cc3)nnc2SCC(=O)Nc2ccc(F)cc2)c1 -5.07%
COc1cccc(CNc2nc3nc(C)cc(=O)n3[nH]2)c1 -3.52%
CC(C)(C)c1ccc(OC(=O)CN2C(=O)C3C4CCC(C4)C3C2=O)cc1 (centres undefined) -0.46%
CC(=O)Nc1cccc(C(=O)Nc2ccccc2C(=O)O)c1 4.74%
Cc1ccc(SCC(=O)Nc2ccccc2C(=O)O)cc1 -12.3%
CCOC(=O)c1cnc2c([N+](=O)[O-])cnn2c1C 12.8%
Cc1c(C(=O)O)cnc2c([N+](=O)[O-])cnn12 12.2%
Cc1cnc2c(C(=O)O)cnn2c1 13.5%
O=C(O)c1cc2ncc(-c3[nH]ncc3[N+](=O)[O-])cn2n1 15.3%
Cc1ccc(NC(=O)/C(Cl)=C/c2ccccc2)cc1C 0.91%
Cc1ccc(S(=O)(=O)N2CCN(c3ccc([N+](=O)[O-])c(NCCN4CCOCC4)c3)CC2)cc1 3.35%
CC(=O)Nc1nc(C)c(Oc2ccc(Cl)cc2Cl)c(=O)[nH]1 7.16%
Cc1sc(NC(=O)c2cc3ccccc3oc2=O)c(C(=O)OC(C)C)c1-c1ccccc1 5.06%
Cc1sc(NC(=O)C2C3CCC(O3)C2C(=O)O)nc1-c1ccc(CC(C)C)cc1 (centres undefined) 6.67%
CC(C)OC(=O)c1cc(NC(=O)C2C3CCC(O3)C2C(=O)O)cc(C(=O)OC(C)C)c1 (centres undefined) 2.91%
O=C(O)C1C2CCC(O2)C1C(=O)NCc1ccc(Cl)cc1 (centres undefined) 2.78%
O=C(c1cccc(C(F)(F)F)c1)N1CCc2c([nH]c3ccccc23)C1C(F)(F)F (centres undefined) -3.58%
Cc1cc(C)n(C2CC(=O)N(c3cccc(Cl)c3)C2=O)n1 (centres undefined) 10.2%
CCOc1cc(/C=N/n2cnnc2)ccc1OS(=O)(=O)c1ccc(C)cc1 -1.56%
O=C(NCCCN1CCCC1=O)c1cc(NS(=O)(=O)c2ccc(F)cc2)cc(NS(=O)(=O)c2ccc(F)cc2)c1 22.7%
Cc1cccc(NC(=O)CSc2ncnc3nc[nH]c23)c1C 43.9%
Cc1cccc(NC(=O)CSc2ncnc3nc[nH]c23)c1 56.5%
O=C(CSc1ncnc2nc[nH]c12)Nc1ccc(Br)cc1Cl 9.25%
O=C(CSc1ncnc2nc[nH]c12)Nc1ccccc1C(F)(F)F 12%
O=C(O)COc1cccc(NC(=O)C2CCCO2)c1 (centres undefined) 5.81%
C=CCn1c(O)c(N=Nc2nc3ccccc3c(=O)n2-c2ccccc2)c2ccccc21 -2.79%
O=C(CCCO)N/N=C/c1ccccc1[N+](=O)[O-] 8.09%
O=C(CSc1nc(O)c(-c2ccccc2)c(=O)[nH]1)N1CCOCC1 12.3%
CCOc1ccc(N2C(=O)C3Sc4[nH]c(=O)sc4C(c4ccc(OC)c(OC)c4)C3C2=O)cc1 (centres undefined) -5.76%
Cc1ccc(C)c(NC(=O)C2CC3c4ccccc4C2c2ccccc23)c1 (centres undefined) -1.72%
O=C(O)C1CC=C(Cl)CC1C(=O)NCc1ccccc1 (centres undefined) 36.4%
O=C(O)C1CC=CCC1C(=O)Nc1ccccc1C(=O)N1CCN(c2ccc(F)cc2)CC1 (centres undefined) 23.1%
Cc1ccc(N2CCN(C(=O)c3ccccc3NC(=O)C3CC=CCC3C(=O)O)CC2)cc1 (centres undefined) 49.9%
Cc1cc(NC(=O)C2CC=CCC2C(=O)O)no1 (centres undefined) 41.7%
Cc1ccccc1NC(=O)C1CC(Cl)=CCC1C(=O)O (centres undefined) 43.5%
O=C(NCCN1CCN(c2cccc(Cl)c2)CC1)C1CCCN(S(=O)(=O)c2cnc[nH]2)C1 (centres undefined) -4.03%
NC(=O)CN1CCN(c2ccccc2F)CC1 4.96%
C/C(=N/NC(=O)c1cn(-c2cccc(C)n2)cn1)c1ccc(C)cc1 -2.51%
CCOC(=O)c1ccc(-n2c(CN(CC)CC)nc3ccc([N+](=O)[O-])cc3c2=O)cc1 2.23%
Brc1cc2[nH]cnc2c2ccccc12 4.81%
Cn1c(N)c(C(=O)COc2ccc(C#N)cc2)c(=O)n(C)c1=O 7.75%
O=c1c(N2CCOCC2)coc2ccccc12 9.22%
CCCCc1sc(-c2c(C#N)c(N)nc3c2CCCCC3)cc1[N+](=O)[O-] 1.41%
O=C(CN1C(=O)C2C3C=CC(C4CC34)C2C1=O)NCc1ccco1 (centres undefined) 1.4%
O=C(CN1C(=O)C2C3C=CC(C4CC34)C2C1=O)Nc1cccc2ncccc12 (centres undefined) 6.24%
CCOc1ccc(-n2c(Cc3cc(=O)[nH]c(=O)[nH]3)nnc2SCc2cccnc2)cc1 6.43%
COc1ccc(N2CC(O)(c3ccc(C)cc3)[N+]3=C2CCCC3)cc1 (centres undefined) 1.14%
CC(C)OC(=O)c1cc(C(=O)c2cc(Cl)ccc2O)coc1=N -2.46%
COC(=O)c1cc(C(=O)c2cc(Cl)ccc2O)coc1=N 10.7%
CC(C)OC(=O)c1cc(C(=O)c2cc(Br)ccc2O)coc1=N 0.53%
COCCOC(=O)c1cc(C(=O)c2cc(Cl)ccc2O)coc1=N 12.5%
